# The campaign covered roughly 360,000 compounds. About 16,000 (4.4%) were called active. Where a call stands in place of a potency, no number is given. Another 9% or so got no clear call; they are omitted. Calls follow the shape of the dose curve; as a rule, active = well fitted inhibition curve with a large enough effect; inconclusive = small, poorly fitted or top-dose-only effect; inactive = no such curve, though single readings can be large or run the other way. The full list was thinned out, with actives kept by preference.
# Biological target: Bromodomain adjacent to zinc finger domain protein 2B (Homo sapiens) (UniProt Q9UIF8)
# Sequence (Q9UIF8 whole entry, looked up, the tested form may be a part): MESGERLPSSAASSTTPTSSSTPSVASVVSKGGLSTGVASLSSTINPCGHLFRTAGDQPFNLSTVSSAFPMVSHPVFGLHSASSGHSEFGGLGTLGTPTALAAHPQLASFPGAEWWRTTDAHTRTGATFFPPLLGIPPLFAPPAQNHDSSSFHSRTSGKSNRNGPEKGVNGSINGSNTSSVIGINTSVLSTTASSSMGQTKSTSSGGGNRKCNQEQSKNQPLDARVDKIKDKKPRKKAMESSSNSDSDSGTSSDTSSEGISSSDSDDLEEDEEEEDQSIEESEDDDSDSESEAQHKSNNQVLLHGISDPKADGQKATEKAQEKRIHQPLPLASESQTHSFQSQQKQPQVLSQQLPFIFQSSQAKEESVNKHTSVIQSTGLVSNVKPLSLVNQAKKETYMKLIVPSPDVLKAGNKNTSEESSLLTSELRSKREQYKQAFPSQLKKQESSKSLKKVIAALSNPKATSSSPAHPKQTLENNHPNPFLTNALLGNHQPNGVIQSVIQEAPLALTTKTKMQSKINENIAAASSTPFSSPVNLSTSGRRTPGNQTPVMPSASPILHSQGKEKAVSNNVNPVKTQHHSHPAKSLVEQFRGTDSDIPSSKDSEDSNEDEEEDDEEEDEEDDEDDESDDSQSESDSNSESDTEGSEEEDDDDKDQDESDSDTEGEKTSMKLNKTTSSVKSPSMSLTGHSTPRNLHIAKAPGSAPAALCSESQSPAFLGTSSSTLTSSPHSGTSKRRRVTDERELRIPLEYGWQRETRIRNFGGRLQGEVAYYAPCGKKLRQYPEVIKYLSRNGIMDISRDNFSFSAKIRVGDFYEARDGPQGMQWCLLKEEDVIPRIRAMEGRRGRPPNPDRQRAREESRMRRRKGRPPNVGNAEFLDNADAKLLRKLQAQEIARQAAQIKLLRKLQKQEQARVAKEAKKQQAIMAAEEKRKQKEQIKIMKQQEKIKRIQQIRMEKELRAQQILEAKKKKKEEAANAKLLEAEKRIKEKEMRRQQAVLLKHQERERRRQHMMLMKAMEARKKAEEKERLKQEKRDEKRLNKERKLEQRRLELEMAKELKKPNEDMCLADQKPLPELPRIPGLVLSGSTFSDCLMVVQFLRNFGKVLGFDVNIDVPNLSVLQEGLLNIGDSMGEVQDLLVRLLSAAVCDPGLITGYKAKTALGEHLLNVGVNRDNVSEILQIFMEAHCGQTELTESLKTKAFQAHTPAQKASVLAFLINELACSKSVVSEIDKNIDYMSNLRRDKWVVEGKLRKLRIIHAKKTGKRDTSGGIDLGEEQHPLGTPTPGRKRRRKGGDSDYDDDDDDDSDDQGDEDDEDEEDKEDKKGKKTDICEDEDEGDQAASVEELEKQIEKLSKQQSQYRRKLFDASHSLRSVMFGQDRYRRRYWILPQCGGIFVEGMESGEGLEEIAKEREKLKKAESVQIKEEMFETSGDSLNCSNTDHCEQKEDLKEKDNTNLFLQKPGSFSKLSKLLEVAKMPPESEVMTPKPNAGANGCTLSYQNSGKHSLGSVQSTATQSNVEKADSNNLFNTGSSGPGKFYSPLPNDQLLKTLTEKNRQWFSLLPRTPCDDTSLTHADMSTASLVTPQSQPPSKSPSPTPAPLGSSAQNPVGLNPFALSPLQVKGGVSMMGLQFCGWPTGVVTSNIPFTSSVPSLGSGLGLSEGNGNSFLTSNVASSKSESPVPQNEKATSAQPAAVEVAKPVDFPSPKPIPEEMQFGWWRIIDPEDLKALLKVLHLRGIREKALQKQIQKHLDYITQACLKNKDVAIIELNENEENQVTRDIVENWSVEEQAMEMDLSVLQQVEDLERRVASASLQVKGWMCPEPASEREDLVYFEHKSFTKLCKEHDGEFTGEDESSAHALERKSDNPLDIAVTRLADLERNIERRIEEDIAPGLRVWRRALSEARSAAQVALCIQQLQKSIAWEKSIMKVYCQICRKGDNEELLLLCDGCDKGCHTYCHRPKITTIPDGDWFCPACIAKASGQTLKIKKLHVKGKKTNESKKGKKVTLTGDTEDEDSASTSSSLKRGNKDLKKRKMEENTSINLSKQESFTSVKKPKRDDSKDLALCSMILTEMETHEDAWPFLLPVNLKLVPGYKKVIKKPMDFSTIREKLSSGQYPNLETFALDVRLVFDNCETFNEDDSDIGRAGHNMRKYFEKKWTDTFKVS
# Test: qHTS Assay for Inhibitors of BAZ2B; also: nearly all actives have a fitted effect of over 60% in size
# Conditions: AlphaScreen BAZ2B-H3K14Ac peptide displacement; series mostly up to 114 µM
# Summary of the method: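 AlphaScreen displacement: compounds (up to 110uM) incubated 30 min at room temperature with a preformed 50 nM BAZ2B/50 nM biotinylated H3K14Ac peptide complex in PBS pH 7.4 with Tween-20. Donor and acceptor beads at 10 ug/mL final added, 20 min light-protected before reading.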
# Potency is read from the fitted curve at half-maximal effect.
row,SMILES,Potency
1,O=C(Nc1ccc2nc(SCCOc3ccccc3)sc2c1)c1ccco1,inactive
2,CCOC(=O)c1c(NC(=O)c2ccc(S(=O)(=O)N3CCCC(C)C3)cc2)sc2c1CCN(C(C)C)C2 (stereo unspecified),inactive
3,Cn1c(=O)sc2cc(NS(=O)(=O)c3ccc(C(C)(C)C)cc3)ccc21,inactive
4,Nc1ccc(C(=O)NCc2ccccc2)cc1,inactive
5,COc1cc(CC(=O)Nc2nc(-c3ccc(F)c(F)c3)cs2)cc(OC)c1OC,inactive
6,Cc1ccccc1CNC(=O)c1ccc(NC(=O)N2CCCCc3ccccc32)cc1,inactive
7,Fc1ccc(Nc2nc(SCc3ccccc3Cl)nc3ccccc23)cc1,inactive
8,Cc1cccc(-c2nnc(SCC(=O)N3CCCc4ccccc43)o2)c1,inactive
9,Cc1nc2nc(SCC(=O)N(Cc3ccccc3)C(C)C)nn2c(C)c1Cc1ccccc1Cl,inactive
10,CCCS(=O)(=O)Nc1cccc(-c2cn3ccsc3n2)c1,inactive
11,COc1ccc(CCNCc2c(-c3ccccc3)n(C)c3ccccc23)cc1,50.1 µM (active)
12,COc1ccccc1OCC(O)CN1CCOCC1 (stereo unspecified),inactive
13,COc1ccc(Cl)cc1NC(=O)Cn1c(=O)c2ccccc2n2nncc12,inactive
14,Nc1ccc(-c2sc(N)nc2-c2ccccc2)cc1,50.1 µM (active)
15,COc1ccc2c(c1)C(C)=CC(C)(C)N2C(=O)Nc1ccccc1,50.1 µM (active)
16,CCOC(=O)CCCNC(=O)COC(=O)/C=C/c1ccc2c(c1)OCO2,inactive
17,CCCCN(CC)CCCNC(=O)Cn1ncc2c([nH]c3ccc(C)cc32)c1=O,inactive
18,COc1ccc(C2C(=O)N(C3CCCCCC3)CC(=O)N2CCc2ccc(Cl)cc2)cc1OC (stereo unspecified),inactive
19,Cc1oc2cc([N+](=O)[O-])c(O)c([N+](=O)[O-])c2c1C(=O)c1ccc(Br)cc1,35.5 µM (active)
20,Cc1cccc(N2CCN(C(=O)CCSCc3ccccc3F)CC2)c1C,inactive
21,CCN(CCCNC(=O)c1ccc2c(c1)NC(=O)CN2C)c1cccc(C)c1,50.1 µM (active)
22,Cc1cc(C)c2oc(C(=O)Nc3ccc(S(=O)(=O)N4CCCCCC4)cc3)cc(=O)c2c1,inactive
23,NS(=O)(=O)c1cccc(NC(=O)CN2CCCc3ccccc32)c1,inactive
24,CC(=O)Nc1ccc(Nc2cc(C)nc(Nc3ccc(NC(C)=O)cc3)n2)cc1,56.2 µM (active)
25,CC(NC(=O)c1cc2c(=O)n3ccccc3nc2n(C(C)C)c1=N)c1ccccc1 (stereo unspecified),inactive
26,CC(C)S(=O)(=O)c1oc(-c2ccc(F)cc2)nc1S(=O)(=O)c1ccc(F)cc1,inactive

row,SMILES,Potency
1,COc1ccc(/C=C(\C#N)c2c[nH]c3ccccc23)cc1,inactive
2,CCCN(CCC)CCCNC(=O)Cn1ncc2c3ccccc3n(Cc3ccccc3)c2c1=O,inactive
3,CC(O)CNCCOc1cccc(Oc2ccccc2)c1 (stereo unspecified),50.1 µM (active)
4,Cc1ccsc1C(=O)NCCc1ccco1,56.2 µM (active)
5,O=S(=O)(c1cccs1)N1CCN(Cc2ccccc2)CC1,inactive
6,C=CCNC(=O)c1csc(-c2ccccc2)n1,inactive
7,CCc1ccc(C2CC(=O)c3c([nH]c(C(=O)OCc4ccc(C)cc4)c3C)C2)cc1 (stereo unspecified),inactive
8,COc1ccc2c(CNCCc3ccccc3C)c(C(=O)O)n(Cc3ccccc3C)c2c1,inactive
9,COC(=O)c1cn(C(=O)c2ccc(Cl)cc2)c2ccccc12,inactive
10,CCOC(=O)C1CCCN(C(=O)c2ccc(-n3ccc4ccccc43)s2)C1 (stereo unspecified),inactive
11,Cc1nn(C(C)C(=O)NCCc2ccccc2)c(=O)c2c1sc1ccccc12 (stereo unspecified),inactive
12,O=C(CN1C(=O)S/C(=C\c2ccccc2Cl)C1=O)NC1C=CS(=O)(=O)C1 (stereo unspecified),inactive
13,Cc1nnc(N/N=C/c2ccccn2)[nH]c1=O,39.8 µM (active)
14,Cc1ccccc1-n1c(=O)c2ccccc2n(Cc2ccc(F)cc2)c1=O,inactive
15,CC1CCC2CCCCC2N1C(=O)c1cc([N+](=O)[O-])cc([N+](=O)[O-])c1 (stereo unspecified),50.1 µM (active)
16,CCCCCn1c(CCNC(=O)c2ccc(F)cc2)nc2ccccc21,inactive
17,CCN(c1ccccc1)S(=O)(=O)c1cc(C(=O)NCc2ccccn2)ccc1C,inactive
18,CCOc1cc(C(=O)Nc2nnc3n2CCS3)cc(OCC)c1OCC,inactive
19,Cn1cccc1/C=C1\SC(=O)N(CC(=O)Nc2ccc(F)cc2)C1=O,inactive
20,CCOC(=O)c1c(NC(C)=O)c2c3c(sc2n1Cc1c(C)cc(C)cc1C)CCCC3,inactive
21,CC(CC(=O)N1CCN(c2ccccc2)CC1)c1ccccc1 (stereo unspecified),inactive
22,COc1ccc2ccccc2c1CNc1nnnn1C,inactive
23,O=C(O)c1cccc(N=NN2CCCCCC2)c1,inactive
24,COc1ccc(Cl)cc1S(=O)(=O)N1CCC(c2ccncc2)CC1,inactive
25,Cc1ccc(S(=O)(=O)N(Cc2nc(-c3ccc(Cl)cc3)no2)C2CCCCC2)cc1,inactive
26,CCOC(=O)c1ccc(NC(=O)c2c(NCc3cccs3)sc3c2CCCC3)cc1,28.2 µM (active)

row,SMILES,Potency
1,COc1ccc(NC(=O)c2ccc3nc(C(C)C)oc3c2)cc1OC,inactive
2,O=C(CN1CCCCCC1)Nc1ccc(Br)cc1Br,inactive
3,CC(=O)Nc1ccc(NC(=O)CCCc2nc(-c3ccc(C(C)(C)C)cc3)no2)cc1,inactive
4,COc1ccccc1-c1nnc(SCC(N)=O)o1,inactive
5,Oc1ccccc1N1CCN(C(=S)NCc2ccccc2)CC1,inactive
6,Cc1ccc(CNC(=O)CCc2c(C)nc3nc(CNC(=O)OC(C)(C)C)nn3c2C)cc1,inactive
7,COc1ccc(OC)c(NC(=O)CN2CCCN(Cc3cc(C)ccc3C)S2(=O)=O)c1,inactive
8,COc1ccc(C(=O)/C=C/c2cccnc2)c(OC)c1,inactive
9,Oc1ccc2ccccc2c1N=Nc1nccs1,2 µM (active)
10,CC(=O)c1ccc(N2CCN(C3C(=O)c4ccccc4N3C(C)=O)CC2)cc1 (stereo unspecified),inactive
11,CC(C)(C)c1cc(C(=O)N/N=C/c2ccc([N+](=O)[O-])s2)n[nH]1,inactive
12,COc1ccc(C(=O)Nc2ccc3nc(N4CCCCC4)cc(C)c3c2)cc1OC,inactive
13,C#CCOCCOCCOCCNc1nc(N2CCN(C(=O)Cn3cc(CCCCN)nn3)CC2)nc(N2CCN(C(=O)[C@H](CCCCN)n3cc(CCC(=O)O)nn3)CC2)n1,inactive
14,O=C(OCN1C(=O)c2ccccc2C1=O)/C(=C\c1ccco1)NC(=O)c1ccccc1,inactive
15,COc1ccc(-n2c(=O)[nH]c3cc(C(=O)NCCc4ccc(OC)c(OC)c4)ccc3c2=O)c(OC)c1,inactive
16,O=C(CCCl)Nc1ccc(S(=O)(=O)NCc2ccco2)cc1,inactive
17,CCCN(CCC)C(=O)C1CCCN(c2ncnc3c2nc2n3CCCCC2)C1 (stereo unspecified),inactive
18,CC(NC(=O)c1ccco1)C(=O)Nc1nc(-c2ccccn2)cs1 (stereo unspecified),22.4 µM (active)
19,Cc1cc(F)ccc1S(=O)(=O)N1CCCOC1CNC(=O)C(=O)NCCC1=CCCCC1 (stereo unspecified),inactive
20,CCOC(=O)c1cc2c(=O)n3ccccc3nc2n(CC2CCCO2)c1=NC(=O)c1ccccc1Br (stereo unspecified),inactive
21,COc1ccc(OCCCCN2CCC(C)CC2)cc1,79.4 µM (active)
22,CCOC(=O)c1c(/N=C/c2cc(C)ccc2O)sc2c1CCC2,50.1 µM (active)
23,Cc1ccccc1C(=O)NCc1nc(-c2ccc(Cl)cc2)no1,inactive
24,COc1ccc(/C=C2\SC(=S)N(CC(=O)NNC(=O)c3ccncc3)C2=O)cc1,inactive
25,CC1=CC(C)(C)Nc2ccc(OC(=O)CN3C(=O)C4CCCCC4C3=O)cc21 (stereo unspecified),56.2 µM (active)
26,CCCC(=O)Nc1ccc2oc(-c3ccc(O)c(Br)c3)nc2c1,inactive

row,SMILES,Potency
1,O=S(=O)(c1ccc2nc(NCc3ccccc3Cl)ccc2c1)N1CCCCC1,inactive
2,CC(C)c1ccc(C2C(C(=O)c3ccco3)=C(O)C(=O)N2CC2CCCO2)cc1 (stereo unspecified),inactive
3,CCOc1ccccc1NC(=O)Cn1nnc(C(=O)NCc2cccs2)c1N,inactive
4,CCOc1ccc(NCCC(=O)c2ccc3c(c2)OCO3)cc1,39.8 µM (active)
5,Cc1nn(-c2ccccc2)c2c1C(c1cccc([N+](=O)[O-])c1)N(c1ccccc1)C(=O)N2 (stereo unspecified),inactive
6,Cc1[nH]c2ccc(C(=O)N3CCN(C)CC3)cc2c1C,inactive
7,COc1cccc(C(=O)Nc2ccc3nc4n(c(=O)c3c2)CCCCC4)c1,inactive
8,CCN(CC)CCC(c1ccc2c(c1)OCO2)c1c(OC)cc(OC)c2c(-c3ccccc3)cc(=O)oc12 (stereo unspecified),inactive
9,Cc1cc2c(cc1C)N(C(=O)CN1C(=O)c3ccccc3C1=O)C(C)(C)c1ssc(=S)c1-2,8.91 µM (active)
10,O=C(NCc1ccccc1)c1ccc2c(c1)nc1n2CCCCC1,inactive
11,CCc1cccc(C)c1Nc1c(-c2ccc(N(C)C)cc2)nc2ncccn12,10 µM (active)
12,O=C(c1ccc(S(=O)(=O)N2CCOCC2)cc1)N1CCN(c2ccccc2)CC1,inactive
13,CCCCN1C(=O)/C(=C/C=C2/C=Cc3ccccc3N2CC)SC1=S,inactive
14,COc1ccc(CNC(=O)c2ccc3c(O)c(S(=O)(=O)c4ccccc4)c(=O)[nH]c3c2)cc1,inactive
15,CCOc1ccccc1CNC(=O)C1CCCN(S(=O)(=O)c2ccc3c(ccn3C)c2)C1 (stereo unspecified),inactive
16,O=C(NCc1ccc(F)cc1)c1ccc2nc(N3CCCCC3)sc2c1,inactive
17,Cc1ccc(NC(=O)Cn2c(=O)n(-c3ccccc3)c(=O)c3c4c(sc32)CCCC4)cc1,inactive
18,CCOc1ccc(Nc2c(S(=O)(=O)c3ccccc3)cnc3ccccc23)cc1,inactive
19,CCOC(=O)c1cc(NC(=O)c2ccc(F)cc2)c(=O)n2c1oc1ccccc12,inactive
20,O=C(NC1CC(=O)N(c2ccc(F)cc2)C1)c1ccc(S(=O)(=O)N2CCCC2)cc1 (stereo unspecified),inactive
21,COC(=O)/C(NC(C)=O)=C(\C)c1ccc(Cl)cc1,inactive
22,COc1ccc(Cl)cc1C(=O)Nc1ccc(N(C)C(C)=O)cc1,inactive
23,CC(=O)c1c(C)[nH]c(=S)c(C#N)c1-c1ccc(F)cc1,79.4 µM (active)

# Reference: PubChem BioAssay AID504333 (National Center for Advancing Translational Sciences (NCATS), 2011)
